Bioassay records (PubChem)
Sampled rows, rich in hits. Any-hit rate of the full collection: about 9.2%.
NPC1 prom act: activates the NPC1 promoter; Huh7 NPC1 promoter luciferase reporter, 24 h; Potency, µM (doses to about 9.22 µM), inactives show at the highest dose activation, actives largely listed as activators; actives 2.4% (n = 320,000); also: % of control where 0% means no effect; nearly all actives have a fitted effect of over 60% in size
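In 1536-well qHTS, Huh7 cells harboring an NPC1 promoter–luciferase construct received compound for 24 h; activation was quantified by luminescence following luciferase reagent addition.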
SMN2 splice enh: SMN2 splice variant enhancement; HEK293 SMN2-luciferase splicing reporter, luminescence, 30-36 h; Potency, µM (highest dose often 46.1 µM), for the others: at the highest dose activity change, positive = activation, most hits filed as activators; actives 2.8% (n = 210,000); also: % of control where 0% means no effect; nearly all actives have a fitted effect of over 55% in size
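qHTS luciferase splicing reporter: luminescence rises when SMN2 exon 7 is included in transfected HEK293 cells. Compound exposure lasted 30-36 h at 37C, with 4.5 mM final sodium butyrate as control, followed by a ONE-Glo read.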
ELG1 genotoxic: induces genotoxicity in HEK293T cells with luciferase-tagged ELG1 | Potency, µM (series often up to 46 µM), for inactives: top-dose activity change, positive = activation, usual class: activators | HEK293T ELG1-luciferase reporter, luminescence, 16 h | actives 1.3% (n = 330,000) | AID 504466; also: % of control where 0% means no effect; nearly all actives have a fitted effect of over 60% in size
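After overnight (16 hr) compound treatment at 37 °C, ELG1-luciferase HEK293T cells were lysed with ONE-Glo; luminescence quantified 30 min later at room temperature.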
Rab9 promoter act: Rab9 promoter activation; actives 2.8% (n = 320,000); AID 485297; Potency, µM (titrated, usually from 9.22 µM), for inactives: top-dose activation, negative = inhibition, usual class: activators; Huh7 Rab9 promoter-luciferase reporter, luminescence, 24 h; also: % of control where 0% means no effect; nearly all actives have a fitted effect of over 60% in size
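Cell-based reporter: Huh7 stable for Rab9 promoter-driven luciferase, plated in reduced-serum medium with 10% FBS at 1500 cells/well, compound-treated 24 h at 37 °C, luminescence read after 10 min reagent.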
FLuc modulator: counter-screen for miR-21 project: firefly luciferase inhibitors or activators; P08659; purified FLuc, Km substrates, luminescence inhibition; Potency, µM (doses to about 57.5 µM), for inactives: top-dose activity change, negative = inhibition, actives largely listed as inhibitors; actives 6.9% (n = 360,000); AID 588342;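 also: plate controls were vehicle for no effect and reference inhibitor for full effect; nearly all actives have a fitted effect of over 55% in size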
Target sequence (P08659 whole entry, looked up): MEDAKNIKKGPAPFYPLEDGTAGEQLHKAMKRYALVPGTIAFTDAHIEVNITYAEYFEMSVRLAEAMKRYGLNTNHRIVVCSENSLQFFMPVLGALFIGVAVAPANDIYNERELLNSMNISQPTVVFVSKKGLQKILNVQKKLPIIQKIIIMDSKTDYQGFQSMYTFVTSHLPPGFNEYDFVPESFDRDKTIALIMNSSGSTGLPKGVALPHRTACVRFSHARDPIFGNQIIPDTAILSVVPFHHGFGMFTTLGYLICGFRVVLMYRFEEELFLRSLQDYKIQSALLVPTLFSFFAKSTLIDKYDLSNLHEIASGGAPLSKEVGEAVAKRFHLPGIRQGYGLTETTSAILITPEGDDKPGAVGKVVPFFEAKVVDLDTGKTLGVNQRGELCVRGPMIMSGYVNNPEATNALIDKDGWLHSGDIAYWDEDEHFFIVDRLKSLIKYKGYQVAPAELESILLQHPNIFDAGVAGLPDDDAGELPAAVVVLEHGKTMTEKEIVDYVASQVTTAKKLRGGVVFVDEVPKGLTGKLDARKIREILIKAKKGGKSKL
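Purified P. pyralis luciferase, 10 nM final, with Km-level 10 uM D-luciferin and 10 uM ATP in 50 mM Tris acetate pH 7.5, 10 mM Mg acetate, 0.01% Tween-20, 0.05% BSA; 6-point qHTS titration about 60 µM downward; luminescence read.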
ELG1 repair inh: ELG1-dependent DNA repair inhibition; AID 504467; HEK293T ELG1-luciferase reporter, luminescence, 16 h; DNA damage induced by 5-fluorouridine; actives 2.3% (n = 330,000); Potency, µM (doses to about 46.1 µM), for the others: at the top dose activity change, negative = inhibition, most hits filed as inhibitors; also: % is scaled to controls: 0 for no effect and ±100 for the full control effect; nearly all actives have a fitted effect of over 55% in size
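Reporter activity after DNA damage by 5-fluorouridine is monitored. Compound-treated cells incubate 16 hr at 37 °C, then ONE-Glo is added for 30 min before luminescence reading.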
* = called active by the depositor; ? = inconclusive; nt = no result shown; [ ] = dose if it differs, or a comment. Calls follow the shape of the dose curve; as a rule, active = well fitted curve in the direction sought with a large enough effect; inconclusive = small, poorly fitted or top-dose-only effect, or another doubt; inactive = no such curve, though single readings can be large; an effect the other way counts as inactive or inconclusive. Potency is read from the fitted curve at half-maximal effect.

SMILES	NPC1 prom act	SMN2 splice enh	ELG1 genotoxic	Rab9 promoter act	FLuc modulator	ELG1 repair inh
Oc1c(Cl)cc(Cl)cc1CNc1ccc(Br)cn1	0%	-7%	?	4%	?	?
Cc1cc(C)cc(NC2=CC(c3cccc(F)c3)N(c3cc(C)cc(C)c3)C2=O)c1 (stereo not given)	nt	2%	nt	nt	6%	nt
Cc1[nH]c2c(C)cccc2c1CCNC(=O)c1cc2ccccc2oc1=O	nt	19%	nt	nt	-2%	nt
Cc1nc(Cl)cc(N/N=C/c2ccc(O)cc2O)n1	-1%	nt	13%	4%	13µM*	?
COc1ccc2[nH]cc(C(O)CN3CCN(c4ccccc4)CC3)c2c1 (stereo not given)	1%	nt	-2%	3%	-1%	-21%
Nc1nc2ccccc2n1C(=O)CCc1ccccc1	?	10µM*	2.3µM*	?	?	?
CCOc1ccc(C(C)=O)cc1COc1ccc(-c2nnco2)cc1	6%	nt	-15%	3%	0%	7.3µM*
O=C(Oc1ccc(/C=N/O)cc1)c1ccccc1	0%	11%	2%	?	12µM*	11%
COc1cc(CNc2ccc3[nH]c(=O)[nH]c3c2)cc(Br)c1OCc1ccccc1F	-2%	nt	11%	-5%	1%	-10%
Cc1cccc(N2CCN(C(=O)C3CCN(S(=O)(=O)c4cn(C)cn4)CC3)CC2)c1C	nt	nt	nt	nt	-6%	nt
CCN1CCN(c2ccc(NC(=O)c3cccc(N4CCCC4=O)c3)cc2)CC1	-1%	nt	30%	3%	?	?
O=C(/C=C/c1cccs1)NNC(=O)c1cccc([N+](=O)[O-])c1	nt	nt	0%	nt	nt	?
CCN(CC)CCn1c2ccccc2c2nc3ccccc3nc21	?	nt	?	?	21µM*	?
Cc1ccc(N=C2NC(=O)/C(=C/c3cccn3C)S2)c(C)c1	0%	nt	-8%	0%	0%	?
COc1ccc(C(=O)Nc2ccc(C(=O)N3CCCCC3)cc2)cc1OC	16%	nt	14%	19%	24µM*	?
CN(C)S(=O)(=O)c1cccc(NC(=O)COC(=O)/C=C/c2ccco2)c1	-8%	2%	1%	2%	?	?
CCOc1ccc(Nc2nc(-c3sc(N)nc3C)cs2)cc1	?	nt	10%	26%	15µM*	4%
Cc1cccc(CCNC(=O)c2cnc3c(C)cccn3c2=O)c1	nt	nt	nt	nt	4.3µM*	nt
Cc1cc(C(=O)N/N=C/c2cccc3ccccc23)c(C)o1	13%	nt	?	19%	19µM*	30%
O=C(Nc1cc(-c2ccccc2)[nH]n1)c1ccccc1	0.56µM*	nt	?	0.63µM*	4.8µM*	?
CCC(C)N(C(=O)CSc1nc(-c2ccccc2)cs1)C1CCS(=O)(=O)C1 (stereo not given)	1%	-25%	-4%	-5%	17µM*	-3%
Cc1ccc(CNC(=O)c2nc(-c3ccc(Cl)cc3)n3c2CCCCC3)cc1	nt	nt	nt	nt	-12%	nt
O=C(Nc1ccc(F)cc1)Nc1ccccc1F	2.5µM*	16µM*	?	1.4µM*	7.6µM*	?
CCCOc1ccc(C(=O)Nc2cc(-c3nc4cc(C)cc(C)c4o3)ccc2C)cc1	nt	1%	nt	nt	-5%	nt
CCOCCc1nnc(NC(=O)c2cc(OC)c(OC)c(OC)c2)s1	-1%	16µM*	3%	2%	0%	5%
COc1ccc(C(=O)Nc2ccc3c4c(cccc24)CC3)cc1	?	0%	12%	?	15µM*	?
O=C(Nc1cccc(C(=O)N2CCOCC2)c1)c1ccccc1Cl	0%	nt	1%	-6%	0%	-2%
COC(=O)c1[nH]c2ccc(F)cc2c1NC(=O)CCN1CCN(Cc2ccc3c(c2)OCO3)CC1	8%	12%	-4%	2%	0%	-22%
